# Laboratory results from PubChem BioAssay AID1159580 (chemical genetic matrix, 2015).
# Among all 5,500 compounds or so, about 2,000 (36%) were called active. Another 18% or so got no clear call; they are omitted. The list shows a part of the results. A number with no mark means an inactive call. Cut-off read from the data, not from the text of the source: active = normalized growth mostly below about 0.91 (no sharp cut-off); inconclusive = no clear call, values can overlap the other calls; inactive = mostly above about 0.92.
# Assay: chemical genetic growth profiling, strain panel (AID 1159580);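 note: tested at 20 µM; growth read once vehicle control cultures reached saturation at 30 °C; 1 = growth at the plate median or of vehicle wells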
# Conditions: S. cerevisiae deletion strains, growth OD
smiles,measurement,setting,value
O=c1[nH]c2ccccc2n1CCCN1CCC(n2c(=O)[nH]c3cc(Cl)ccc32)CC1,normalized growth,"locus YAL013W, strain DEP1, stronger effect = lower value",0.982
same,normalized growth,"locus YAL021C, strain ccr4, stronger effect = lower value",0.982
same,normalized growth,"locus YAL026C, strain drs2, stronger effect = lower value",1.01
same,normalized growth,"locus YAL030W, strain snc1, stronger effect = lower value",0.991
same,normalized growth,"locus YAL040C, strain CLN3, stronger effect = lower value",1
same,normalized growth,"locus YBL061C, strain skt5, stronger effect = lower value",0.981
same,normalized growth,"locus YBR009C, strain hhf1, stronger effect = lower value",0.967
same,normalized growth,"locus YBR023C, strain chs3, stronger effect = lower value",0.982
same,normalized growth,"locus YBR171W, strain sec66, stronger effect = lower value",0.979
same,normalized growth,"locus YBR231C, strain swc5, stronger effect = lower value",0.945
same,normalized growth,"locus YBR279W, strain paf1, stronger effect = lower value",0.992
same,normalized growth,"locus YCL011C, strain gbp2, stronger effect = lower value",0.987
same,normalized growth,"locus YCL016C, strain dcc1, stronger effect = lower value",0.989
same,normalized growth,"locus YCL061C, strain MRC1 (second series), stronger effect = lower value",1.01
same,normalized growth,"locus YCL069W, strain vba3, stronger effect = lower value",0.978
same,normalized growth,"locus YCR088W, strain abp1, stronger effect = lower value",0.983
same,normalized growth,"locus YDL005C, strain med2, stronger effect = lower value",0.971
same,normalized growth,"locus YDL040C, strain nat1, stronger effect = lower value",0.959
same,normalized growth,"locus YDR001C, strain nth1, stronger effect = lower value",0.969
same,normalized growth,"locus YDR069C, strain doa4, stronger effect = lower value",0.971
same,normalized growth,"locus YDR137W, strain rgp1, stronger effect = lower value",1.05
same,normalized growth,"locus YDR159W, strain sac3, stronger effect = lower value",0.956
same,normalized growth,"locus YDR195W, strain ref2",0.979
same,normalized growth,"locus YDR297W, strain sur2, stronger effect = lower value",0.984
same,normalized growth,"locus YDR334W, strain swr1, stronger effect = lower value",0.976
same,normalized growth,"locus YDR335W, strain msn5, stronger effect = lower value",0.961
same,normalized growth,"locus YDR363W, strain ESC2, stronger effect = lower value",1
same,normalized growth,"locus YDR392W, strain spt3, stronger effect = lower value",0.942
same,normalized growth,"locus YEL003W, strain gim4, stronger effect = lower value",0.976
same,normalized growth,"locus YEL037C, strain rad23, stronger effect = lower value",0.974
same,normalized growth,"locus YEL061C, strain CIN8 (second series), stronger effect = lower value",0.98
same,normalized growth,"locus YER002W, strain NOP16, stronger effect = lower value",0.997
same,normalized growth,"locus YER015W, strain faa2, stronger effect = lower value",0.976
same,normalized growth,"locus YER016W, strain bim1, stronger effect = lower value",1
same,normalized growth,"locus YER111C, strain swi4, stronger effect = lower value",0.976
same,normalized growth,"locus YER155C, strain BEM2 (second series), stronger effect = lower value",0.863 (active)
same,normalized growth,"locus YFR010W, strain ubp6, stronger effect = lower value",0.951
same,normalized growth,"locus YGL167C, strain pmr1, stronger effect = lower value",0.964
same,normalized growth,"locus YGL173C, strain kem1, stronger effect = lower value",0.964
same,normalized growth,"locus YGL227W, strain vid30, stronger effect = lower value",0.972
same,normalized growth,"locus YGL240W, strain doc1, stronger effect = lower value",0.927
same,normalized growth,"locus YGL253W, strain hxk2, stronger effect = lower value",1.01
same,normalized growth,"locus YGR078C, strain PAC10, stronger effect = lower value",1.01
same,normalized growth,"locus YGR229C, strain SMI1, stronger effect = lower value",1.01
same,normalized growth,"locus YHR013C, strain ard1, stronger effect = lower value",0.965
same,normalized growth,"locus YHR027C, strain rpn1, stronger effect = lower value",0.997
same,normalized growth,"locus YHR030C, strain SLT2, stronger effect = lower value",1.02
same,normalized growth,"locus YHR079C, strain IRE1, stronger effect = lower value",0.994
same,normalized growth,"locus YHR142W, strain chs7, stronger effect = lower value",0.981
same,normalized growth,"locus YJL092W, strain hpr5, stronger effect = lower value",0.965
same,normalized growth,"locus YJL095W, strain BCK1 (second series), stronger effect = lower value",0.982
same,normalized growth,"locus YJL095W, strain BCK1, stronger effect = lower value",0.997
same,normalized growth,"locus YJL115W, strain asf1, stronger effect = lower value",0.994
same,normalized growth,"locus YJL129C, strain trk1, stronger effect = lower value",0.916
same,normalized growth,"locus YJL154C, strain vps35, stronger effect = lower value",0.958
same,normalized growth,"locus YJL164C, strain tpk1, stronger effect = lower value",0.997
same,normalized growth,"locus YJL166W, strain qcr8, stronger effect = lower value",0.929
same,normalized growth,"locus YJL187C, strain SWE1, stronger effect = lower value",0.978
same,normalized growth,"locus YJR066W, strain TOR1, stronger effect = lower value",0.932
same,normalized growth,"locus YKL160W, strain elf1, stronger effect = lower value",0.964
same,normalized growth,"locus YKR026C, strain gcn3, stronger effect = lower value",0.982
same,normalized growth,"locus YKR091W, strain srl3, stronger effect = lower value",0.984
same,normalized growth,"locus YLL001W, strain dnm1, stronger effect = lower value",0.917
same,normalized growth,"locus YLL026W, stronger effect = lower value",0.969
same,normalized growth,"locus YLL041C, strain sdh2, stronger effect = lower value",0.988
same,normalized growth,"locus YLR027C, strain aat2, stronger effect = lower value",0.972
same,normalized growth,"locus YLR113W, strain HOG1, stronger effect = lower value",1
same,normalized growth,"locus YLR221C, strain rsa3, stronger effect = lower value",1.01
same,normalized growth,"locus YLR258W, strain gsy2, stronger effect = lower value",0.998
same,normalized growth,"locus YLR262C, strain YPT6 (second series), stronger effect = lower value",0.999
same,normalized growth,"locus YLR320W, strain mms22, stronger effect = lower value",1
same,normalized growth,"locus YLR342W, strain FKS1, stronger effect = lower value",0.933
same,normalized growth,"locus YLR357W, strain rsc2, stronger effect = lower value",0.937
same,normalized growth,"locus YLR370C, strain arc18, stronger effect = lower value",0.966
same,normalized growth,"locus YLR384C, strain iki3, stronger effect = lower value",0.978
same,normalized growth,"locus YML120C, strain ndi1, stronger effect = lower value",0.962
same,normalized growth,"locus YMR058W, strain fet3, stronger effect = lower value",0.959
same,normalized growth,"locus YMR125W, strain sto1, stronger effect = lower value",1.02
same,normalized growth,"locus YMR129W, stronger effect = lower value",0.982
same,normalized growth,"locus YMR205C, strain PFK2, stronger effect = lower value",0.978
same,normalized growth,"locus YMR231W, strain pep5, stronger effect = lower value",0.977
same,normalized growth,"locus YMR307W, strain GAS1, stronger effect = lower value",0.992
same,normalized growth,"locus YNL071W, strain lat1, stronger effect = lower value",0.989
same,normalized growth,"locus YNL175C, strain NOP13, stronger effect = lower value",1.01
same,normalized growth,"locus YNL183C, strain NPR1, stronger effect = lower value",0.955
same,normalized growth,"locus YNL197C, strain WHI3, stronger effect = lower value",1.02
same,normalized growth,"locus YNL209W, strain ssb2, stronger effect = lower value",0.992
same,normalized growth,"locus YNL224C, strain SQS1, stronger effect = lower value",1
same,normalized growth,"locus YNL248C, strain rpa49, stronger effect = lower value",0.996
same,normalized growth,"locus YNL322C, strain KRE1 (second series), stronger effect = lower value",0.975
same,normalized growth,"locus YNR049C, strain mso1, stronger effect = lower value",0.983
same,normalized growth,"locus YOR001W, strain rrp6, stronger effect = lower value",0.952
same,normalized growth,"locus YOR070C, strain gyp1, stronger effect = lower value",0.991
same,normalized growth,"locus YOR080W, strain dia2, stronger effect = lower value",0.96
same,normalized growth,"locus YOR083W, strain WHI5 (second series), stronger effect = lower value",0.926
same,normalized growth,"locus YOR083W, strain WHI5, stronger effect = lower value",0.911
same,normalized growth,"locus YOR106W, strain vam3, stronger effect = lower value",0.927
same,normalized growth,"locus YOR231W, strain MKK1, stronger effect = lower value",1.01
same,normalized growth,"locus YOR265W, strain rbl2, stronger effect = lower value",0.986
same,normalized growth,"locus YOR270C, strain vph1, stronger effect = lower value",0.936
same,normalized growth,"locus YOR290C, strain snf2, stronger effect = lower value",0.988
same,normalized growth,"locus YPL051W, strain arl3, stronger effect = lower value",0.971
same,normalized growth,"locus YPL078C, strain atp4, stronger effect = lower value",0.926
same,normalized growth,"locus YPL106C, strain sse1, stronger effect = lower value",0.998
same,normalized growth,"locus YPL240C, strain hsp82, stronger effect = lower value",0.997
same,normalized growth,"locus YPL241C, strain CIN2, stronger effect = lower value",1.01
same,normalized growth,"locus YPL256C, strain CLN2, stronger effect = lower value",0.995
